# Reference: PubChem BioAssay (NCATS)
# Where “and” joins values, the source holds several entries; their conditions need not be identical. Equal entries are not always repeated. Inconclusive results are not listed. Calls of active or inactive are those of the source. The call rests on the fitted dose curve; in most records, active means well fitted inhibition curve with a large enough effect; inconclusive means small, poorly fitted or top-dose-only effect; inactive means no such curve, though single readings can be large or run the other way.
# Test: Primary qHTS for inhibitors of nuclear receptor binding SET domain protein 2 (NSD2) in an RCH-ACV wild type WT cells (2C) (AID 1645877); further: nearly all actives have a fitted effect of over 70% in size
# Settings: RCH-ACV (leukaemia line) NSD2 WT (2C) viability, CellTiter-Glo, 72 h; series mostly up to 44.9 µM; activity change, negative = cell killing: at the top concentration
# On the % scale 0 is the no-effect control and ±100 the full control effect; potency means the concentration at half of the fitted maximal effect.
SMILES,"activity change, negative = cell killing",outcome,Potency
CC1(C)CC2C3=CCC4C5(C)CCC(OC6OC(C(=O)O)C(O)C(O)C6OC6OC(CO)C(O)C(O)C6OC6OC(CO)C(O)C(O)C6O)C(C)(CO)C5CCC4(C)C3(C)CCC2(C)C(OC2OCC(O)C(OC3OC(CO)C(O)C(O)C3O)C2O)C1O (stereo not drawn),-4.93% [at 9.23 µM] (inactive),–,–
CC(NCc1ccc(OCc2cccc(F)c2)cc1)C(N)=O (stereo not drawn),-5.33% (inactive),–,–
CC(/C=C/C1(O)C(C)CC(O)CC1(C)C)OC1OC(CO)C(O)C(O)C1O (stereo not drawn),–,inactive,–
CC(NC(=O)CC(=O)O)c1nc2ccccc2c(=O)[nH]1 (stereo not drawn),–,inactive,–
Cc1ncc([N+](=O)[O-])n1CC(O)CN1CCOCC1 (stereo not drawn),–,inactive,–
COc1cc(C2Oc3c(O)cc(CCCO)cc3C2CO)ccc1O[C@H]1O[C@H](C)[C@@H](O)[C@H](O)[C@@H]1O (stereo partly drawn),–,inactive [at 17.3 µM],–
C/C=C/C=C/C=C/C(=O)O[C@@H]1C=C(CO)C(O)(C(=O)O)[C@@]2(C)CCCC(C)(C)[C@H]12 (stereo partly drawn),-23.1% [at 17.3 µM] (inactive),–,–
C[C@@H]1C(=O)O[C@H]2CC34[C@H]5C[C@@H](C(C)(C)C)C36[C@@H](OC(=O)[C@@H]6O)OC4(C(=O)O5)[C@]21O (stereo partly drawn),–,inactive,–
CC(C)CC1(C(=O)OCc2ccc(O[C@@H]3O[C@H](CO)[C@@H](O)[C@H](O)[C@H]3O)cc2)CC(=O)OC(C(=O)O)CC(=O)OCC2OC(O1)C(OC(=O)/C=C/c1ccc(O)cc1)C(O)C2O (stereo partly drawn),0.208% [at 9.23 µM] (inactive),–,–
COC1=Cc2c(nc3n(c2=O)C(C)C(=O)NC3(O)C(C)C)OC=C1 (stereo not drawn),-11.4% (inactive),–,–
C[C@]12CCC[C@](C)(C(=O)O)C1CCC13C=C(CO)C(CCC12)C3 (stereo partly drawn),-6.89% (inactive),–,–
C=C1CC[C@@H]2[C@](C)(CO[C@@H]3O[C@H](CO)[C@@H](O)[C@H](O)[C@H]3O)CCC[C@@]2(C)[C@@H]1CCC1=CCOC1=O,-9.27% [at 17.3 µM] (inactive),–,–
CC1(CO)CC2C(O)C(=O)C3(CO)CC3(C)C2C1 (stereo not drawn),2.34% (inactive),–,–
COc1c(C)c2c(c(O)c1C/C=C(\C)CC/C=C(\C)CCC(=O)O)C(=O)OC2,–,inactive,–
COc1cc(/C=C/C(=O)O[C@H]2[C@H](O)[C@@H](CO)O[C@@]2(CO)O[C@H]2O[C@H](COC(=O)c3ccc(O)cc3)[C@@H](O)[C@H](O)[C@H]2O)cc(OC)c1OC,–,inactive [at 17.3 µM],–
CC(C)C(=O)c1cn(CC(=O)COc2ccc(Oc3ccccc3)cc2)c2ccc(C(=O)O)cc12,-22.3% (inactive),–,–
O=C(COc1ccc(Cl)cc1)NC1CCC(NC(=O)COc2ccc(Cl)cc2)CC1 (stereo not drawn),-14% (inactive),–,–
CCOc1cc2ncc(C#N)c(Nc3ccc(OCc4ccccn4)c(Cl)c3)c2cc1NC(=O)/C=C/CN(C)C,–,–,282 nM (active) and 833 nM (active)
CNC(=O)[C@H]1O[C@@H](n2cnc3c(NCc4ccc(N)c(I)c4)ncnc32)[C@H](O)[C@@H]1O,2.39% [at 9.23 µM] (inactive),–,–

SMILES,"activity change, negative = cell killing",outcome,Potency
C[C@H](CCC(=O)O)[C@H]1CC[C@H]2[C@@H]3[C@H](O)C[C@@H]4C[C@H](O)CC[C@]4(C)[C@H]3CC[C@]12C,-8.84% (inactive),–,–
C[C@@H]1C(=O)O[C@H]2[C@H]1CC[C@@]1(C)C(=O)C=C[C@](C)(O)[C@H]21,2.52% (inactive),–,–
COc1ccc2c3c1O[C@H]1C[C@@H](O)C=C[C@@]31CCN(C)C2,–,inactive,–
Cc1nn(C)c(COc2ccc(N3CCN(S(=O)(=O)N(C)C)CC3)cc2)c1-c1cccc2c(CCCOc3cccc4ccccc34)c(C(=O)O)n(CCN3CCOCC3)c12,–,–,inactive
C=CC1(C)CC(O)C2(CCC3C(C)(C(=O)O)CCCC3(C)C2=O)C1 (stereo not drawn),-19.6% (inactive),–,–
CN1C(=O)N[C@@H](Cc2c[nH]c3c(Cl)cccc23)C1=O,-0.674% (inactive),–,–
C[C@@H]1O[C@@H](O[C@H]2[C@H](O)[C@@H](C(=O)O)O[C@@H](O[C@H]3CC[C@@]4(C)C(CC[C@]5(C)C4CC=C4C6CC(C)(C)CC[C@]6(C(=O)O)CC[C@]45C)C3(C)C)[C@@H]2O[C@@H]2O[C@H](CO)[C@@H](O)[C@H](O)[C@H]2O)[C@H](O)[C@H](O)[C@H]1O (stereo partly drawn),-4.73% [at 9.23 µM] (inactive),–,–
OC[C@H]1O[C@@H](OC(CCCCc2ccc(O)cc2)CCc2ccc(O)cc2)[C@H](O[C@@H]2OC[C@](O)(CO)[C@H]2O)[C@@H](O)[C@@H]1O (stereo partly drawn),2.85% [at 17.3 µM] (inactive),–,–
CC(C)c1ccc(CC(=O)N2CCC[C@@H](c3cccc(OC(C)(C)C(=O)O)c3)C2)cc1,-3.7% (inactive),–,–
COC(=O)C1C(c2ccc(O)cc2)C(C(=O)OC)C1c1ccc(O)cc1 (stereo not drawn),-21.4% (inactive),–,–
C=C1C2=CC(O)C(C)C1(C)CC/C(C)=C/CCC1(C)OC1C2=O (stereo not drawn),-11.6% (inactive),–,–
N[C@@H](CC(=O)N1CCn2c(nnc2C(F)(F)F)C1)Cc1[nH]nc2c(F)c(F)ccc12,2.5% (inactive),–,–
COc1cc2c(cc1O)C1(OC)Cc3ccc4c(c3C1N(C)CC2)OCO4 (stereo not drawn),–,inactive,–
CC1=C(CC(=O)O)c2cc(F)ccc2C1=Cc1ccc(S(C)(=O)=O)cc1,-4.73% (inactive),–,–
COc1ccc2c(c1O)OC[C@H]1c3ccc(O)cc3O[C@@H]21,-5.89% (inactive),–,–
CC1(C)CCCC2(C)C(CO)C3CCC2C31 (stereo not drawn),3.8% (inactive),–,–
C=CC1C(O[C@@H]2O[C@H](CO)[C@@H](O)[C@H](O)[C@H]2O)OC=C(C(=O)OC)C1Cc1nccc2c1[nH]c1ccccc12 (stereo partly drawn),–,inactive [at 17.3 µM],–
O=c1ccn(C2OC(CO)C(O)C2O)c(=O)[nH]1 (stereo not drawn),0.606% (inactive),–,–
CO[C@@]12CC3[C@@H]([C@@H](O)[C@@H](OC(C)=O)C4[C@](C)(COC(C)=O)CCC[C@]34C)[C@@H](C)C1=CC(=O)O2 (stereo partly drawn),-5.69% [at 17.3 µM] (inactive),–,–
